Assay results as given in PubChem BioAssay (NCI).
“And” between values parts separate entries of the source, which are not always exact repeats. Identical values can stand only once. This is part of a sample that, as a whole, favours compounds with a hit. Of some 83,000 tested, about 20% had one in any assay.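 Assay: single dose, 48 h. Readout: percent growth (0 = no net growth; negative = cell death). Active: <10.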 Unmarked numbers belong to inactive results. The source made the active and inactive calls.

System: MDA-MB-468 breast
Assay: NCI-60 one-dose screen, 48 h (100 = growth as untreated, 0 = no growth, -100 = all killed)
Conditions: 10 µM unless noted

Compound: CN(C)CCCCC(C(=O)CBr)(c1ccccc1)c1ccccc1
- growth: -53.1% (active)

Compound: O=C(NNC(=S)Nc1ccccc1)c1ccc(Nc2ncnc3c2cnn3-c2cccc(Br)c2)cc1
- growth: 101%

Compound: CC(C)(C)c1cc(C=Nc2cccc(C(F)(F)F)c2)c(O)c(C(C)(C)C)c1
- growth: 95.8%

Compound: CN(C)CCCN1c2ccccc2CCc2ccccc21
- growth: 39.6%

Compound: COc1ccc(C(=O)c2cc(F)c(F)c(OC)c2F)cc1OC(=O)CCl
- growth: 61.3%

Compound: CN(C)c1ccc(C2C(C#N)=C(/N=C/c3ccccc3)Oc3c2ccc2ccccc32)cc1 (configuration not stated)
- growth: 86.3%

Compound: Oc1c(CN2CCN(c3ccccc3F)CC2)cc(Br)c2cccnc12
- growth: -43% (active)

Compound: COc1cc(-c2cc(/C=C/C(=O)c3ccc(F)c(F)c3)[nH]n2)cc(OC)c1OC
- growth: 33.8%

Compound: C[C@@H]1C(=O)N(C[C@H](Cc2ccccc2)N(Cc2ccccc2)Cc2ccccc2)[C@]1(Cc1ccccc1)C(=O)OC(C)(C)C
- growth: 10.7%

Compound: COc1ccc(-c2nc(SCC(C)C)nc(Nc3ccc([N+](=O)[O-])cc3)c2C#N)cc1
- growth: 93.4%

Compound: CNC(=O)NCC1OC(n2cnc3c(NC(=O)Nc4ccccc4)ncnc32)C(O[Si](C)(C)C(C)(C)C)C1O[Si](C)(C)C(C)(C)C (configuration not stated)
- growth: 35.8%

Compound: Cn1cc(-c2csc(-c3c[nH]c4ccccc34)n2)c2ccnc(Cl)c21
- growth: -9.03% (active)

Compound: CC(=O)N1CCN(c2ccc(OCC3CO[C@](Cn4ccnc4)(c4ccc(Cl)cc4Cl)O3)cc2)CC1 (some centres not stated)
- growth: 26.5%

Compound: S=C(Nc1ccc(-c2nc(N3CCOCC3)c3cccn3n2)cc1)Nc1cccnc1
- growth: 34.8%

Compound: O=C(CC12CC3CC(CC(C3)C1)C2)NCCOCCOCCNC(=O)c1cc2c(o1)C(=O)c1ccccc1C2=O
- growth: -60.7% (active)

Compound: COc1ccc(NC(=O)c2nc(-c3cc(OC)c(OC)c(OC)c3)n(-c3cccc4ccccc34)n2)cc1OC
- growth: 46.4%

Compound: CC(C)Sc1ncnc2nc[nH]c12
- growth: 109%

Compound: O=C(Nc1ccncc1)C(=O)c1cn(S(=O)(=O)c2cccc(F)c2)c2ccccc12
- growth: 12%

Compound: CC(=O)OCCO
- growth: 98.6%

Compound: O=[N+]([O-])c1cc(/C=N/Nc2nc(N/N=C/c3ccc(Cl)c([N+](=O)[O-])c3)nc(N3CCCCC3)n2)ccc1Cl
- growth: 68.8%

Compound: CN(C)c1nc(-c2ccco2)n2nc(-c3ccco3)cc2n1
- growth: -22.1% (active)

Compound: O=C1NC2(Nc3ccccc31)C(=O)Nc1c(Cl)cc(Cl)cc12 (configuration not stated)
- growth: 112%

Compound: CCCC(=O)NC(c1cccnc1)c1ccc2c(C)ccnc2c1O (configuration not stated)
- growth: -2% (active)

Compound: COc1cccc2c1C(=O)c1c(O)c3c(c(O)c1C2=O)C[C@@](O)(C(=O)CO)C[C@@H]3O[C@H]1C[C@H](N)[C@@H](O)[C@H](C)O1
- growth: -57% (active)

Compound: CCOC(=O)C1CC(=O)c2cc(OC)c(OC)cc2C1 (configuration not stated)
- growth: 84.9%

Compound: CCN1CCOC1C(C)C (configuration not stated)
- growth: 109%

Compound: O=[N+]([O-])c1ccc(OCCO)cc1
- growth: 120%

Compound: COc1ccc(-c2nn(-c3ccccc3)cc2/C=C/C(=O)NNC(=O)Nc2ccc(C)cc2)cc1
- growth: 102%

Compound: Cn1cc(-c2nc(-c3c[nH]c4ncc(F)cc34)cs2)c2cccnc21
- growth: -0.356% (active)

Compound: CN(C)c1ccc(/C=C\N=Nc2ccc(Br)cc2)cc1
- growth: 106%

Compound: COc1cc(/C=C/c2cc(/C=C/c3ccc(O)c(OC)c3)n(C(=O)c3ccc(Cl)cc3)n2)ccc1O
- growth: 1.45% (active)

Compound: COc1cc(-c2nc(-c3ccccc3)[nH]c2-c2ccnc(NCCCNS(=O)(=O)c3cccc(F)c3)n2)ccc1F
- growth: 85.1%

Compound: CC(C)(C)OC(=O)N1CCN(CCn2cc(C(F)(F)F)c3c(Cl)ncnc32)CC1
- growth: 19.4%

Compound: CCOC(=O)CC(C#N)(CC(=O)OCC)C(=O)OCC
- growth: 96.9%

Compound: Cc1ccccc1N=C(N)Nc1ccccc1C (tested in a mixture with another compound)
- growth: 87.1%

Compound: O=C1NC(=O)/C(=C/c2ccc3nccc(-c4ccncc4)c3c2)S1
- growth: -49.2% (active)

Compound: CCOC(=O)Nc1ccc2c(c1)/C(=N\NC(=S)NC)c1ccccc1-2
- growth: 86.8%

Compound: COc1cc(/C=N/O)nc(-c2ccccn2)c1
- growth: -16.9% (active)

Compound: C=C1CCC2C3(C)COC(c4ccc(NC(C)=O)cc4)OC3CCC2(C)C1C/C=C1/C(=O)OCC1O (configuration not stated)
- growth: 19.3%

Compound: COc1ccc(-c2nnc(SCC(=O)Nc3ccc(C(=O)/C=C/c4ccccc4)cc3)o2)cc1OC
- growth: 91.1%

Compound: O=S(=O)(c1ccc(NC(=S)NCc2cccnc2)cc1)N1CCCCC1
- growth: 72.3%

Compound: Nc1ncccc1O
- growth: 74%

Compound: CCC(C)c1c(N)n(S(=O)(=O)c2ccc(C)cc2)oc1=O (configuration not stated)
- growth: 109%

Compound: CC[C@H](CC[C@@H](C)[C@H]1CC[C@H]2[C@@H]3CC[C@@H]4CC(=O)/C(=C\c5ccncc5)C[C@]4(C)[C@H]3CC[C@]12C)C(C)C
- growth: 105%

Compound: O=C(Nc1ccc(F)cc1F)c1cc(F)ccc1O
- growth: -0.731% (active)

Compound: NS(=O)(=O)c1ccc(CCNC(=O)/C=C/c2ccc(Cl)cc2)cc1
- growth: 103%

Compound: C=C(C)[C@@H]1CC[C@]2(C(=O)NCCCCCCN(CCCN)CCCN)CC[C@]3(C)[C@H](CC[C@@H]4[C@@]5(C)CC[C@H](OCCCN)C(C)(C)[C@@H]5CC[C@]43C)[C@@H]12
- growth: 21.2% [100 µM]

Compound: O=C(NCCNC(c1ccccc1)C(NCCNC(=O)c1ccccc1)c1ccccc1)c1ccccc1 (configuration not stated)
- growth: 81.5%

Compound: CCOC(=O)/C(F)=C/C1CC1CCc1cccc(C(F)(F)F)c1 (configuration not stated)
- growth: 109%

Compound: O=C(O)c1cc(N=Nc2ccc(-c3ccc(N=Nc4c(S(=O)(=O)O)cc5ccc(Nc6ccccc6)cc5c4O)cc3)cc2)ccc1O
- growth: 124%

Compound: COc1ccc(-n2c(-c3ccccc3)c(-c3ccccc3)c3c(SCC(=O)N/N=C/c4ccc(Cl)cc4)ncnc32)cc1
- growth: 77.6%

Compound: CNS(=O)(=O)c1n[nH]nc1-c1cc(C(C)(C)C)c(O)c(C(C)(C)C)c1
- growth: 92.2%

Compound: COc1ccc(NC(=O)Cn2c(=O)sc3c(-c4ccc(Cl)cc4)cc(-c4ccc(Cl)cc4)nc32)cc1
- growth: 114%

Compound: COc1ccc2nc3ccccc3c(NCCNCCO)c2c1
- growth: -72.9% (active)

Compound: Cc1ccc(S(=O)(=O)Nc2nc3ccccc3nc2Nc2ccc3nsnc3c2)cc1
- growth: 27.4% and 35.8%

Compound: COc1ccc(-c2ccc3c(N4CCOC[C@@H]4C)nc(N4CCOC[C@@H]4C)nc3n2)cc1CO
- growth: -27.4% (active)

Compound: COc1ccc(-c2c[nH]c(C(=O)O)c2-c2cc(OC)c3c(c2OC)OCO3)cc1
- growth: 103%

Compound: CC1(C)OCC2OC3(C(=O)O)OC(C)(C)OC3C2O1 (configuration not stated)
- growth: 98.5%

Compound: CCOC(=O)C(=O)C=P(c1ccccc1)(c1ccccc1)c1ccccc1
- growth: 114%

Compound: COc1ccc(CNc2ccc3nc(NC(=O)CN4CCCCCC4)sc3c2)cc1
- growth: 46.8%

Compound: CCCCc1ccc(Nc2ccc(Nc3ccc(CCCC)cc3S(=O)(=O)O)c3c2C(=O)c2ccccc2C3=O)c(S(=O)(=O)O)c1
- growth: 112%

Compound: CCC(=O)Nc1ccc(-c2nc(-c3cccc(OC)c3)c(-c3ccnc(Br)c3)[nH]2)cc1
- growth: 38.9%

Compound: C=C1C(=O)O[C@H]2[C@H]1CC/C(COC(=O)CCCCCCCCC(=O)OC/C1=C/CC[C@@]3(C)O[C@H]3[C@H]3OC(=O)C(=C)[C@@H]3CC1)=C\CC[C@@]1(C)O[C@@H]21
- growth: -32.7% (active)

Compound: O=c1[nH]nc(-c2ccccc2)c2sc3ncc(-c4ccc(Br)cc4)n3c12
- growth: 13.7%

Compound: N#CC(C#N)N=Nc1ccc(Cl)cc1
- growth: -17.6% (active)

Compound: Nc1ccc(N=Nc2ccc(S(=O)(=O)O)cc2)cc1S(=O)(=O)O
- growth: 150% and 75.5%

Compound: COc1cc(-c2nc(N)n(CC(=O)Nc3ccc(/C(C)=N\O)cc3)n2)cc(OC)c1OC
- growth: 104%

Compound: CCOc1cc(F)c([N+](=O)[O-])cc1[N+](=O)[O-]
- growth: -35.2% (active)

Compound: Cc1ccc(NCCNCC(O)CO)c2c(=O)c3ccccc3sc12 (configuration not stated)
- growth: -46.4% (active)

Compound: Cn1c(C(N)=O)cc2c1-c1nc(Nc3ccccc3)ncc1CCC2
- growth: 53.4%

Compound: CC1=C2[C@@H](CC1)[C@]1(C)O[C@@](c3ccccc3)(C[C@H]1OC(=O)CO)[C@H]2OC(=O)/C=C/c1ccccc1
- growth: 91.1%

Compound: Nc1c(C(=O)Nc2cccc3ccccc23)sc2nc3c(cc12)CCCCC3
- growth: 37.1%

Compound: Cc1[nH]c(C(=O)Nc2ccc(C(N)=O)cc2OC(C)C)c(Cl)c1Cl
- growth: 68.4%

Compound: O=C(Cc1ccccc1)c1ccc(O)c(Cl)c1
- growth: -1.16% (active)

Compound: CCC1CCc2nc3sc(C(=O)Nc4cccc(C)c4)c(N)c3cc2C1 (configuration not stated)
- growth: 44.5%

Compound: Cc1cc(=O)[nH]c2c(C#N)cnn12
- growth: 106%

Compound: CC(C)c1ccc(Nc2n[nH]c(=S)s2)cc1
- growth: 107%

Compound: COC1=CC(c2ccc[nH]2)=N/C1=C\c1[nH]c(C)c(C(=O)OC(C)C)c1C
- growth: -74.1% (active)

Compound: CN(C)CCN(Cc1ccccc1)c1ccccc1
- growth: 103%

Compound: NC(=O)c1cccc([C@@H]2O[C@H](CO)[C@@H](O)[C@H]2O)c1
- growth: 87.7%

Compound: O=C(/C(=C/c1ccc([N+](=O)[O-])cc1)SCc1ccc(F)cc1)c1ccc(Cl)cc1
- growth: 76.4%

Compound: C=C(C)[C@@H]1CC[C@]2(C(N)=O)CC[C@]3(C)[C@H](CC[C@@H]4[C@@]5(C)CC[C@H](OCCC#N)C(C)(C)[C@@H]5CC[C@]43C)[C@@H]12
- growth: 72.2%
